Values joined by “and” are separate entries in the source; they are usually repeats but may differ in a detail not shown here. Equal entries are not always repeated. Over roughly 1,700 compounds, “fraction of GFP-LC3-positive cells (≥5 vesicles/cell)” has its median near 0.43; the highest 2% begin near 0.81. For the sample, the highest values were picked, then their nearest neighbours and some compounds at random.
The compounds below were run on CbCln3 Δex7/8/Δex7/8 GFP-LC3 cerebellar neuronal cells (assay: fraction of GFP-LC3-positive cells (≥5 vesicles/cell); higher = more autophagosome accumulation).
Summary of the method: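 By pin transfer, ~50 nL of compound in DMSO went in duplicate into 384-well plates holding 2 × 10^3 wild-type or mutant CbCln3 cerebellar cells per well that stably express GFP-LC3, followed by 24 h at 33 °C. The final 30 min included Hoechst 33342 and LysoTracker Red, and then came 3.2% PFA fixation and 10× imaging of three fields per well. Each value gives the fraction of cells above a vesicle threshold, averaged across duplicates, with CellProfiler counting GFP-LC3 vesicles and out-of-focus images left out. The threshold is 5 or more vesicles per cell.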
With CC(C)NC[C@H](O)COc1cccc2ccccc12.Cl [(S)-propranolol hydrochloride] the “fraction of GFP-LC3-positive cells” value was 0.275.
For COc1cc(/C=C/C(=O)N2CCC=CC2=O)cc(OC)c1OC [Piperlongumine], the “fraction of GFP-LC3-positive cells” value was 0.901.
COC(=O)[C@H]1[C@H]2C[C@@H]3c4[nH]c5cc(OC)ccc5c4CCN3C[C@H]2C[C@@H](OC(=O)/C=C/c2cc(OC)c(OC)c(OC)c2)[C@@H]1OC [Rescinnamin] was tested, and the “fraction of GFP-LC3-positive cells” value was 0.292.
With COc1cc(C(=O)OCCCN2CCCN(CCCOC(=O)c3cc(OC)c(OC)c(OC)c3)CC2)cc(OC)c1OC.Cl.Cl [Dilazep dihydrochloride] the “fraction of GFP-LC3-positive cells” value was 0.699.
With CN(C)CCC(c1ccccc1)c1ccccn1.O=C(O)/C=C\C(=O)O (stereo not given) [Pheniramine maleate] the “fraction of GFP-LC3-positive cells” value was 0.47.
COc1cc(-c2ccc(=O)[nH]n2)ccc1OC(F)F [zardaverine] was tested, and the “fraction of GFP-LC3-positive cells” value was 0.33.
CCCCCCCC/C=C/CCCCCCCCCC(=O)O [5561-99-9 11(Z)-Eicosenoic acid] was tested, and the “fraction of GFP-LC3-positive cells” value was 0.401.
In the case of CCCCCCCC/C=C/CCCCCCCCCC(=O)O [11(E)-Eicosenoic acid], the “fraction of GFP-LC3-positive cells” value is reported as 0.25.
Cl.Cl.OCCN1CCN(CC/C=C2/c3ccccc3Sc3ccc(C(F)(F)F)cc32)CC1 [Flupentixol dihydrochloride cis-(Z)] was tested, and the “fraction of GFP-LC3-positive cells” value was 0.291.
For CCCCC/C=C\C[C@@H](O)/C=C/C=C\CCC(=O)O [Tetranor-12(R)-HETE], the “fraction of GFP-LC3-positive cells” value was 0.513.
With CC(C)NCC(O)COc1cccc2ccccc12.Cl (stereo in doubt) [(R)-Propranolol hydrochloride] the “fraction of GFP-LC3-positive cells” value was 0.486.
For C[C@@H]1C/C=C/C=C/C=C/C=C/[C@H](O[C@@H]2O[C@H](C)[C@@H](O)[C@H](N)[C@@H]2O)C[C@@H]2O[C@](O)(C[C@@H](O)C[C@H]3OC3/C=C/C(=O)O1)C[C@H](O)[C@H]2C(=O)O (stereo not given in full) [Natamycin], the “fraction of GFP-LC3-positive cells” value was 0.298.
With NS(=O)(=O)c1cc(C(=O)O)c(NCc2ccco2)cc1Cl [Furosemide] the “fraction of GFP-LC3-positive cells” value was 0.511.
In the case of CCC(C)[C@H](NS(=O)(=O)c1cccc2ccccc12)C(=O)N[C@H](C=O)Cc1c[nH]c2ccccc12 (stereo not given in full), the “fraction of GFP-LC3-positive cells” value is reported as 0.69 and 0.692.
In the case of CCN[C@H]1C[C@H](C)S(=O)(=O)c2sc(S(N)(=O)=O)cc21.Cl [Dorzolamide hydrochloride], the “fraction of GFP-LC3-positive cells” value is reported as 0.432.
C=C1c2c(Cl)ccc(O)c2C(=O)C2=C(O)[C@]3(O)C(=O)C(C(N)=O)=C(O)[C@@H](N(C)C)[C@@H]3[C@@H](O)C12.O=C(O)c1cc(S(=O)(=O)O)ccc1O (stereo not given in full) [Meclocycline sulfosalicylate] was tested, and the “fraction of GFP-LC3-positive cells” value was 0.345.
In the case of CCc1cc(C(N)=S)ccn1 [Ethionamide], the “fraction of GFP-LC3-positive cells” value is reported as 0.393.
With O=C(CCNNC(=O)c1ccncc1)NCc1ccccc1 [Nialamide] the “fraction of GFP-LC3-positive cells” value was 0.406.
For Clc1cccc(Nc2nnc(-c3ccccc3)c3ccccc23)c1, the “fraction of GFP-LC3-positive cells” value was 0.522.
With CC[C@H](C)C(=O)O[C@H]1C[C@@H](C)C=C2C=C[C@H](C)[C@H](CC[C@@H]3C[C@@H](O)CC(=O)O3)[C@H]21 [Lovastatin] the “fraction of GFP-LC3-positive cells” value was 0.0901.
In the case of C=CC(N)CCC(=O)O (stereo not given) [Vigabatrin], the “fraction of GFP-LC3-positive cells” value is reported as 0.474.
In the case of O=C(O)CCCC[C@@H]1SC[C@@H]2NC(=O)N[C@@H]21 [Biotin], the “fraction of GFP-LC3-positive cells” value is reported as 0.393.
For CCN(CC)CCOCCOC(=O)C1(c2ccccc2)CCCC1.O=C(O)CC(O)(CC(=O)O)C(=O)O [Carbetapentane citrate], the “fraction of GFP-LC3-positive cells” value was 0.469.
NS(=O)(=O)c1cc(C(=O)O)cc(N2CCCC2)c1Oc1ccccc1 [Piretanide] was tested, and the “fraction of GFP-LC3-positive cells” value was 0.344.
CC(C(=O)O)c1ccc(C(=O)c2ccccc2)s1 (stereo not given) [Tiaprofenic acid] was tested, and the “fraction of GFP-LC3-positive cells” value was 0.467.
In the case of CN(C(Cc1ccc(OS(=O)(=O)c2cccc3cnccc23)cc1)C(=O)N1CCN(c2ccccc2)CC1)S(=O)(=O)c1cccc2cnccc12 (stereo not given), the “fraction of GFP-LC3-positive cells” value is reported as 0.324 and 0.255.
CCCCCCCCCCCCCCCCCCOC[C@@H](O)COP(=O)([O-])OCC[N+](C)(C)C was tested, and the “fraction of GFP-LC3-positive cells” value was 0.362.
With Cc1cc2cc3c(C)cc(=O)oc3c(C)c2o1 [Trioxsalen] the “fraction of GFP-LC3-positive cells” value was 0.357.
For COc1cc(C)nc(-n2nc(C)cc2OC)n1 [Epirizole], the “fraction of GFP-LC3-positive cells” value was 0.324.
For C[N+]1(CCCCC[N+]2(C)CCCC2)CCCC1.O=C([O-])[C@H](O)[C@@H](O)C(=O)O.O=C([O-])[C@H](O)[C@@H](O)C(=O)O [Pentolinium bitartrate], the “fraction of GFP-LC3-positive cells” value was 0.493.
In the case of COC(=O)C1=C(C)NC(C)=C(C(=O)OCCN(C)Cc2ccccc2)C1c1cccc([N+](=O)[O-])c1 (stereo not given) [Nicardipine], the “fraction of GFP-LC3-positive cells” value is reported as 0.146.
For Nc1ncn(C2O[C@H](CO)[C@@H](O)[C@H]2O)c(=O)n1 (stereo not given in full) [Azacytidine-5], the “fraction of GFP-LC3-positive cells” value was 0.861.
For Nc1nc(S)c2ncn([C@@H]3O[C@H](CO)[C@@H](O)[C@H]3O)c2n1 [Thioguanosine], the “fraction of GFP-LC3-positive cells” value was 0.576.
For Nc1ncnc2c1ncn2C1O[C@H](CO)[C@@H](O)[C@@H]1O (stereo not given in full) [Vidarabine], the “fraction of GFP-LC3-positive cells” value was 0.406.
Nc1ccc(S(=O)(=O)Nc2ncccn2)cc1 [Sulfadiazine] was tested, and the “fraction of GFP-LC3-positive cells” value was 0.438.
In the case of C=C1CC[C@H](O)C/C1=C/C=C1\CCC[C@]2(C)[C@@H]([C@H](C)CCCC(C)C)CC[C@@H]12 [Cholecalciferol], the “fraction of GFP-LC3-positive cells” value is reported as 0.281.
With Oc1cc(O)c2c(c1)O[C@H](c1ccc(O)c(O)c1)[C@@H](O)C2 [Epicatechin-(-)] the “fraction of GFP-LC3-positive cells” value was 0.438.
In the case of NS(=O)(=O)c1cc2c(cc1C(F)(F)F)NCNS2(=O)=O [Hydroflumethiazide], the “fraction of GFP-LC3-positive cells” value is reported as 0.451.
For C[C@@H](O)CCC[C@H](O)/C=C/[C@@H]1[C@@H](C/C=C\CCCC(=O)O)[C@@H](O)C[C@H]1O [19(R)-Hydroxy-prostaglandin F2a], the “fraction of GFP-LC3-positive cells” value was 0.532.
For O=C(NCCNCC(O)COc1ccc(O)cc1)N1CCOCC1.O=C(NCCNCC(O)COc1ccc(O)cc1)N1CCOCC1.O=C(O)/C=C/C(=O)O (stereo not given) [Xamoterol hemifumarate], the “fraction of GFP-LC3-positive cells” value was 0.32.
With COc1cc([C@@H]2c3cc4c(cc3[C@@H](OC3OC5COC(C)OC5C(O)C3O)[C@H]3COC(=O)[C@H]23)OCO4)cc(OC)c1O (stereo not given in full) [etoposide] the “fraction of GFP-LC3-positive cells” value was 0.664.
Cc1cccc(C)c1NC(=O)C(C)N.Cl (stereo not given) [Tocainide hydrochloride] was tested, and the “fraction of GFP-LC3-positive cells” value was 0.504.
Cl.c1ccc(CC2=NCCN2)cc1 [Tolazoline hydrochloride] was tested, and the “fraction of GFP-LC3-positive cells” value was 0.508.
In the case of C=CC(=O)c1ccc2ccccc2c1, the “fraction of GFP-LC3-positive cells” value is reported as 0.499.
NC[C@H]1CC[C@H](C(=O)O)CC1 [Tranexamic acid] was tested, and the “fraction of GFP-LC3-positive cells” value was 0.53.
